A selection: hits, their analogues and other compounds. The true share with any hit is near 6.4%.
Gal4-VP16 FLuc – VP16 counterscreen qHTS for inhibitors of ROR gamma transcriptional activity. Drosophila S2 Gal4-VP16 UAS-luciferase, luminescence, 20 h. AID 2546, 2010. 310,000 tested, 3.5% active. Potency, µM (highest dose often 53.6 µM), hits mostly inhibitors;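 further: Gal4-VP16 expression switched on by copper sulfate through the metallothionein promoter; nearly all actives have a fitted effect of over 50% in size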
RORg inh – qHTS for inhibitors of ROR gamma transcriptional activity; Nuclear receptor ROR-gamma (Mus musculus), P51450; Drosophila S2 Gal4-RORgamma UAS-luciferase reporter, 20 h; Potency, µM (doses to about 53.6 µM), usual class: inhibitors; 310,000 tested, 5.4% active; further: nearly all actives have a fitted effect of over 60% in size
Target sequence (P51450 whole entry, looked up, the tested form may be a part): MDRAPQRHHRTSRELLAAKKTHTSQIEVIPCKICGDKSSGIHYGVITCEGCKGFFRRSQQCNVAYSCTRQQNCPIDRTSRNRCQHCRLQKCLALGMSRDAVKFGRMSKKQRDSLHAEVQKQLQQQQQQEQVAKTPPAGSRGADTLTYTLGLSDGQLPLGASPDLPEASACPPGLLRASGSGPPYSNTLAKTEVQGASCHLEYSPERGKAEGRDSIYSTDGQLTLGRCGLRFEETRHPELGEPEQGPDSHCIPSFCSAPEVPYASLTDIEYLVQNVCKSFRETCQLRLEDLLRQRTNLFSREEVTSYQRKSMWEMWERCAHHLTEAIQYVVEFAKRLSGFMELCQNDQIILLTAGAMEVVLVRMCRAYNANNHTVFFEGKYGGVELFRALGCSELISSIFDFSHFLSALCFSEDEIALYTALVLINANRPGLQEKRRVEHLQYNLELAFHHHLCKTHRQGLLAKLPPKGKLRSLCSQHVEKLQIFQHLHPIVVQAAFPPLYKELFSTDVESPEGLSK
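Drosophila Schneider cells stably carrying a metallothionein-driven Gal4 DBD–ROR gamma fusion and a UAS-Photinus luciferase reporter were exposed to compound for 1 hr, then induced with copper sulfate (700 uM final) for 20 hr at ambient temperature before luminescence reading.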
KinaseGlo FLuc – Counterscreen for Luciferase (Kinase-Glo TM) Inhibition; Potency, µM (doses to about 38.3 µM), most hits filed as inhibitors; 200,000 tested, 0.28% active; AID 1379, 2008; Kinase-Glo luciferase, ATP luminescence, 8 min; further: nearly all actives have a fitted effect of over 60% in size
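Compounds were added to a substrate mix at pH 7.2 (50 mM imidazole, 10 uM ATP, within the enzyme's linear range), followed by Kinase-Glo detection reagent; luminescence was measured after 8 minutes at ambient temperature.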
Each line names hits and unclear results; the compound was inactive in the other large screens. The call rests on the fitted dose curve; in most records, active means well fitted curve in the direction sought with a large enough effect; inconclusive means small, poorly fitted or top-dose-only effect, or another doubt; inactive means no such curve, though single readings can be large; an effect the other way counts as inactive or inconclusive.

c1ccc2oc(SCc3cn4ccccc4n3)nc2c1	Gal4-VP16 FLuc 16µM, RORg inh 8.9µM
S=C(NC1CCCCC1)N1CCN(C/C=C/c2ccccc2)CC1	Gal4-VP16 FLuc inconclusive
NNC(=S)NC1CC2CC1C1C=CCC21 (stereo not given)	Gal4-VP16 FLuc 2.8µM, RORg inh 0.45µM (no result: KinaseGlo FLuc)
CC(C)C(NC(=O)Nc1ccccc1)C(=O)Nc1cccc(S(=O)(=O)N(C)C)c1 (stereo not given)	none (no result: KinaseGlo FLuc)
O=C1CSC(c2ccc([N+](=O)[O-])cc2)N1c1ccccc1 (stereo not given)	none (no result: KinaseGlo FLuc)
Cc1ccc(-c2nc3ccccn3c2NC(=O)c2ccco2)cc1	RORg inh 40µM
Nc1[nH]n2c(=O)c3c(nc2c1N=Nc1ccc(Cl)cc1)CCCC3	none
O=C(Nc1cc([N+](=O)[O-])ccc1O)c1ccc2c(c1)C(=O)N(Cc1ccco1)C2=O	RORg inh inconclusive (no result: KinaseGlo FLuc)
S=C(NC1CCCC1)N1CCOCC1	none
COc1ccc2oc(=O)c(C(=O)Nc3cccc(C)c3)cc2c1	Gal4-VP16 FLuc inconclusive, RORg inh 2.24µM
CC(=O)N1CCN(c2ccc([N+](=O)[O-])cc2)CC1	none
C[C@H](NCc1c[nH]c2ccccc12)c1ccccc1	RORg inh inconclusive (no result: KinaseGlo FLuc)
COc1ccccc1NC(C)=O	none
Cc1cc(Cl)n2c(nc3cc(F)c(F)cc32)c1C#N	Gal4-VP16 FLuc 7.1µM, RORg inh 4.5µM
Cc1cccc(Nc2nc(-c3ccc(O)c(O)c3)cs2)n1	Gal4-VP16 FLuc 5.62µM, RORg inh 4.47µM (no result: KinaseGlo FLuc)
Cc1ccc(CNC(=O)Cn2cnc(S(=O)(=O)N3CCC(C)CC3)c2)o1	none (no result: KinaseGlo FLuc)
Cc1cccc(C)c1OCC(O)CNC(C)C (stereo not given)	none
O=C1NC(=S)N/C1=C\c1cccc([N+](=O)[O-])c1	none
COCC(=O)N(CCc1ccc(OC)c(OC)c1)Cc1cc2cc(C)ccc2nc1Cl	none
O=C(CNC(=O)c1ccc2c(c1)OCCO2)N/N=C/c1cccc(Br)c1	none
CCN1C(=O)/C(=C2/C=Cc3cc(C)ccc3N2CC)N(C)C1=S	Gal4-VP16 FLuc inconclusive, RORg inh 12.6µM, KinaseGlo FLuc 10µM
COc1ccc(C(=O)NC(=S)N2CCC(C)CC2)cc1Br	Gal4-VP16 FLuc 0.891µM, RORg inh 0.631µM (no result: KinaseGlo FLuc)
Cc1nnsc1C(=O)N1CCCC(N2CCN(c3ccc(F)cc3)CC2)C1 (stereo not given)	none (no result: KinaseGlo FLuc)
O=C(CSc1nnc(-c2ccc(O)cc2)n1Cc1ccco1)c1cccs1	none
COc1cccc(/C(C)=N/NC(=O)c2ccc(N(C)C)cc2)c1	RORg inh inconclusive
CC(=O)OCON[N+]([O-])=NC(C)C	none (no result: KinaseGlo FLuc)
C=C(C)CNC(=S)N/N=C(\C)c1ccc(OC)cc1	Gal4-VP16 FLuc 5.01µM, RORg inh 2.24µM
O=C(NC1CCN(Cc2ccccc2)C1)c1ccc(Cc2nc3ccccc3[nH]2)cc1 (stereo not given)	none (no result: Gal4-VP16 FLuc, RORg inh)
O=[N+]([O-])c1cccnc1Oc1ccc(F)cc1F	none (no result: KinaseGlo FLuc)
Cc1ccc2nc3c(cc(S(=O)(=O)c4ccccc4)c(=N)n3Cc3ccco3)c(=O)n2c1	none
CN(CC1CCCO1)S(=O)(=O)c1ccc(C(=O)Nc2nc(-c3ccccn3)cs2)cc1 (stereo not given)	Gal4-VP16 FLuc 11.2µM, RORg inh 7.94µM
COC(=O)N/N=C/c1cccc(OC(=O)c2ccc3c(c2)OCO3)c1	none (no result: KinaseGlo FLuc)
CC(=O)N1CCN(Cc2cc(=O)n3cc(Cl)c(C)c(Cl)c3n2)CC1	none
Cc1nc2sccn2c(=O)c1S(=O)(=O)Nc1ccc(N2CCOCC2)c(Cl)c1	RORg inh inconclusive (no result: KinaseGlo FLuc)
Nc1nc(NCCCN2CCOCC2)nc(NCc2ccccc2)c1[N+](=O)[O-]	none (no result: KinaseGlo FLuc)
CN(c1ccccc1)S(=O)(=O)c1cccc(C(=O)Nc2ncn[nH]2)c1	Gal4-VP16 FLuc inconclusive, RORg inh 8.91µM (no result: KinaseGlo FLuc)
CSCC[C@H](NC(=O)[C@H](CC(C)C)NC(=O)[C@@H]1CCCN1C(=O)[C@H](Cc1ccccc1)NC(=O)[C@H](Cc1ccccc1)NC(=O)[C@@H]1CCC(=O)N1)C(N)=O	none (no result: KinaseGlo FLuc)
S=c1[nH]nc(Cc2sc(-c3ccccc3)nc2-c2ccccc2)o1	Gal4-VP16 FLuc inconclusive, RORg inh 11µM
C=C1SC(Nc2c(C)cc(C)cc2C)=NC12CCCCC2	Gal4-VP16 FLuc 0.63µM, RORg inh inconclusive (no result: KinaseGlo FLuc)
CCCC1CC(C)(/C(C)=N\NC(N)=S)OC1=O (stereo not given)	none
CC(C)(C)NC(=O)CCN(/N=C/c1ccccc1F)C1=NS(=O)(=O)c2ccccc21	none (no result: KinaseGlo FLuc)
CCC(NC(=S)NC1CCCCC1)c1ccc(C(C)C)cc1 (stereo not given)	Gal4-VP16 FLuc 2.5µM, RORg inh 1.8µM (no result: KinaseGlo FLuc)
Cc1ccccc1NC(=O)Cc1nnc(SCC(=O)NC2CCCC2)n1C	none (no result: KinaseGlo FLuc)
Cc1ccc(N=C2NC(=O)/C(=C\c3cccs3)S2)cc1C	none
CC1CCN(Cc2c(C(=O)N/N=C/c3ccccc3O)nnn2-c2nonc2N)CC1	Gal4-VP16 FLuc 7.9µM, RORg inh 10µM (no result: KinaseGlo FLuc)
CCC(C)(C)NC(=O)CCCSc1nc2ccccc2[nH]1	none (no result: KinaseGlo FLuc)
O=C(Nc1ncc(Cc2cccc(Cl)c2)s1)C1=NCCN1	Gal4-VP16 FLuc 5µM, RORg inh 2.5µM
O=C1N/C(=N/N=C/c2ccc(O)cc2)SC1Cc1ccccc1 (stereo not given)	none (no result: KinaseGlo FLuc)
COc1ccc(C(=O)Oc2cccc(/C=N/NC(N)=S)c2)cc1	Gal4-VP16 FLuc 10µM, RORg inh 16µM
CCOc1ccc(Cn2c(=O)oc3ccccc32)cc1	none (no result: KinaseGlo FLuc)
C/C(=N\NC(=O)c1nnn(-c2nonc2N)c1CN(C)c1ccccc1)c1ccccc1O	Gal4-VP16 FLuc 4µM, RORg inh 1.6µM (no result: KinaseGlo FLuc)
O=C(Cn1cnc2ccccc2c1=O)Nc1nnc(SCc2ccc(Cl)cc2)s1	none (no result: KinaseGlo FLuc)
Cc1ccc(S(=O)(=O)NCC(=O)OCC(=O)NC(=O)NC2CCCC2)cc1	none
NCc1nnn(Cc2ccccc2)c1N	none (no result: Gal4-VP16 FLuc, RORg inh)
CCn1ncc(Cl)c1C(=O)NC(=S)Nc1c(C)cc(C)cc1[N+](=O)[O-]	Gal4-VP16 FLuc 13µM, RORg inh 1.3µM
CCC1(c2ccc(Cl)cc2)NC(=S)N(c2ccccc2)N1 (stereo not given)	Gal4-VP16 FLuc inconclusive, RORg inh inconclusive
CN(C)/C=N/C(=S)Nc1ccc(Cl)cc1	RORg inh 6.31µM
NC(=S)NNC(=O)Nc1cccc(Cl)c1	none
CCOC(=O)c1[nH]cnc1C(=O)Nc1cccc(Cl)c1	none
O=[N+]([O-])c1ccc(Nc2ccc(Cl)cc2)nc1	none
Nc1ncnc2c1c(-c1ccc(Oc3ccccc3)cc1)cn2C1CCCC1	Gal4-VP16 FLuc inconclusive
Cc1cc(C)nc(NC(=S)Nc2ccc(Br)cc2Cl)c1	Gal4-VP16 FLuc inconclusive, RORg inh 0.56µM
Cc1cccc(C)c1NC(=O)CN(C)C(C)C(=O)Nc1ccccc1-c1ccccc1 (stereo not given)	none
O=C(c1ccc2c(c1)OCO2)N1CCc2ccccc21	Gal4-VP16 FLuc inconclusive (no result: KinaseGlo FLuc)
CC1CCCCC1NC(=O)NC(=O)CCl (stereo not given)	Gal4-VP16 FLuc 6.3µM, RORg inh 5µM
O=C(Nc1cccc(C(=O)N2CCCc3ccccc32)c1)c1ccccc1	Gal4-VP16 FLuc inconclusive (no result: KinaseGlo FLuc)
O=C(O)/C=C/c1ccccc1	none (no result: KinaseGlo FLuc)
CCCc1nc(SCC(=O)Nc2nnc(CC)s2)c2c(=O)n(C)c(=O)n(C)c2n1	Gal4-VP16 FLuc 5µM (no result: KinaseGlo FLuc)
CCOC(=O)c1c(CNc2ccncc2)n(C)c2cc(Br)c(O)cc12	none
Cc1ccc(N2CC(C(=O)Nc3ncc([N+](=O)[O-])s3)CC2=O)cc1 (stereo not given)	RORg inh inconclusive (no result: KinaseGlo FLuc)
O=c1[nH]cnc2onc(-c3ccc(F)cc3)c12	none (no result: KinaseGlo FLuc)
O=C(CNC(=O)c1nc[nH]c1C(=O)NCC(=O)OCc1ccccc1)OCc1ccccc1	Gal4-VP16 FLuc inconclusive (no result: KinaseGlo FLuc)

Bioassay records: PubChem BioAssay, National Center for Advancing Translational Sciences (NCATS)
